Results filed as inconclusive are left out. Where a call stands in place of a potency, no number is given. Active and inactive are the calls of the source. Unless noted, calls come from the whole dose curve.
Key:
[1] = target: Peroxisome proliferator-activated receptor delta (Homo sapiens) (UniProt Q03181); test: qHTS assay for small molecule agonists of peroxisome proliferator-activated receptor delta signaling (AID 588534)
How it was run: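 Agonist-mode beta-lactamase reporter readout (CCF4 dye, 2 h at RT) after 18 h at 37 °C exposure to a titration; Hill-equation fitting gave EC50 and maximal response.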

[2] = Cell Viability - LYMP2-004 (AID 966; active = well fitted curve in the direction sought with a large enough effect; an effect the other way counts as inactive or inconclusive; note: nearly all actives have a fitted effect of over 65% in size)
How it was run: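 AC50 values come from Hill modelling of concentration-dependent loss of intracellular ATP, measured by CellTiter-Glo luminescence. Human LYMP2-004 lymphoblastoid cells (2500/well) were exposed to compound for 24 h at 37 C.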

[3] = Cell Viability - LYMP2-025 (AID 976; active = well fitted curve in the direction sought with a large enough effect; an effect the other way counts as inactive or inconclusive)
How it was run: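 Cytotoxicity read as loss of intracellular ATP (luciferase luminescence) after 24 h compound treatment at 37 C. Uses LYMP2-025 lymphoblastoid cells in 1536-well format; Hill-equation modelling gives AC50; tetraoctylammonium bromide as positive control.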

[4] = S16 Schwann cell PMP22 intronic element beta-lactamase assay (AID 624044); conditions: S16 rat Schwann cells, PMP22 element beta-lactamase FRET, 24 h; ratio activity, negative = inhibition: at 38.3 µM (top of the series); note: nearly all actives have a fitted effect of over 15% in size
How it was run: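 Beta-lactamase reporter under a PMP22 intronic regulatory element in stable S16 rat Schwann cells; 24 h compound exposure. 460 nm blue signal normalized between DMSO (0%) and potassium clavulanate, with 535 nm FRET tracking viability; curves classed by r2 and response.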

[5] = target: Peroxisome proliferator-activated receptor gamma (Homo sapiens) (UniProt P37231); test: qHTS assay for small molecule agonists of peroxisome proliferator-activated receptor gamma signaling (AID 588536; active = well fitted curve in the direction sought with a large enough effect in the signal ratio, with a control signal flat, not every such curve was filed as active; the % refers to the signal ratio)
Peroxisome proliferator-activated receptor gamma (Homo sapiens), sequence (P37231 whole entry, looked up): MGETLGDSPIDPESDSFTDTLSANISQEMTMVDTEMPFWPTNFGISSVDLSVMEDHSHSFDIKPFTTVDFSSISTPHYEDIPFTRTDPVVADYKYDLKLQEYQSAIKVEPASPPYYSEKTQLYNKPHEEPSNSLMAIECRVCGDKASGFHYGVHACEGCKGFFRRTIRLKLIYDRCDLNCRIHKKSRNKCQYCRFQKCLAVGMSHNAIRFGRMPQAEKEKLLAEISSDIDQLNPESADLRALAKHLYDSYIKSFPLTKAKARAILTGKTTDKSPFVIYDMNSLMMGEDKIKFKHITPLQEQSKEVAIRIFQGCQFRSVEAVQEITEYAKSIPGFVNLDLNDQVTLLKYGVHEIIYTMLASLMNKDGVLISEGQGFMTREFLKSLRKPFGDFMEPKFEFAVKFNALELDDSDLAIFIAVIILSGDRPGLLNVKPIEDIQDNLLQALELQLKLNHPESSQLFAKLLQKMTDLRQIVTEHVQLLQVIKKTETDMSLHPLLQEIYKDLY
How it was run: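 Compound treatment: 16 h, 37 C, HEK293 GeneBLAzer cells. Detection: CCF4, 2 h RT. Values: Hill-fit EC50, efficacy as % of 2 uM rosiglitazone.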

[6] = target: Peroxisome proliferator-activated receptor gamma (Homo sapiens) (UniProt P37231); test: qHTS assay for small molecule antagonists of peroxisome proliferator-activated receptor gamma signaling (AID 588537; active = well fitted inhibition curve with a large enough effect in the signal ratio, with a control signal flat, not every such curve was filed as active; the % refers to the signal ratio;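 note: reporter cells co-stimulated with 50 nM rosiglitazone agonist during compound treatment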)
How it was run: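 Compounds are tested as concentration series for inhibition of rosiglitazone-driven (50 nM) reporter expression in GeneBLAzer PPAR-gamma-UAS-bla HEK293 cells. After 16 h at 37 C, CCF4 substrate is added for 2 h at room temperature and blue/green fluorescence is measured.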

[7] = target: Vitamin D3 receptor (Homo sapiens) (UniProt P11473); test: qHTS assay for small molecule agonists of vitamin D receptor signaling (AID 588543)
Vitamin D3 receptor (Homo sapiens), sequence (P11473 whole entry, looked up): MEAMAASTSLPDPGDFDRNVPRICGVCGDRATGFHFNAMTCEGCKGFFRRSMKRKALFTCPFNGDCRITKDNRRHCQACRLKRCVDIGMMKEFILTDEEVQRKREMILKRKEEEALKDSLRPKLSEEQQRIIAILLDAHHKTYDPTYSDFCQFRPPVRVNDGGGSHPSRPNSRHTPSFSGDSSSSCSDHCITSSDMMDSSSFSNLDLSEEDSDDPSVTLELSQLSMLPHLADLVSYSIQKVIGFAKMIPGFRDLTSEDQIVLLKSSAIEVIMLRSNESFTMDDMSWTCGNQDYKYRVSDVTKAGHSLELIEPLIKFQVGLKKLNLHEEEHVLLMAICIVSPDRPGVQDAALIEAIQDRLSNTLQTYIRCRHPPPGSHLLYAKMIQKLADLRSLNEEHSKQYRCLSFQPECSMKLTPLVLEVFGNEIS
How it was run: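 VDR-UAS-bla HEK293T cells, 2000/well, 2% charcoal-stripped FBS; compound titration 16 h at 37 C; CCF4 beta-lactamase ratio read. Normalized to 50 nM 1-alpha,25-dihydroxyvitamin D3 (100%) and DMSO; Hill fit gives EC50, efficacy.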

[8] = qHTS assay for small molecule antagonists of retinoid X receptor alpha signaling (AID 588546; active = well fitted inhibition curve with a large enough effect in the signal ratio, with a control signal flat, not every such curve was filed as active; the % refers to the signal ratio;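 note: cells stimulated with 9-cis-retinoic acid as agonist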); conditions: HEK293T RXRa-UAS-bla, beta-lactamase ratio, antagonist mode; measured here: W530 green channel, cytotoxicity proxy
How it was run: (§1)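 Beta-lactamase reporter inhibition, read as CCF4 fluorescence ratio (ex 405, em 460/530 nm) after 2 h at RT. HEK293T UAS-bla cells, 2500/well, were stimulated with 9-cis-RA at 500 or 100 nM final alongside test compound for 18 h at 37 C.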

[9] = target: Retinoic acid receptor RXR-alpha (Homo sapiens) (UniProt P19793); test: as above; conditions: HEK293T RXRa-UAS-bla, beta-lactamase ratio, antagonist mode
Retinoic acid receptor RXR-alpha (Homo sapiens), sequence (P19793 whole entry, looked up): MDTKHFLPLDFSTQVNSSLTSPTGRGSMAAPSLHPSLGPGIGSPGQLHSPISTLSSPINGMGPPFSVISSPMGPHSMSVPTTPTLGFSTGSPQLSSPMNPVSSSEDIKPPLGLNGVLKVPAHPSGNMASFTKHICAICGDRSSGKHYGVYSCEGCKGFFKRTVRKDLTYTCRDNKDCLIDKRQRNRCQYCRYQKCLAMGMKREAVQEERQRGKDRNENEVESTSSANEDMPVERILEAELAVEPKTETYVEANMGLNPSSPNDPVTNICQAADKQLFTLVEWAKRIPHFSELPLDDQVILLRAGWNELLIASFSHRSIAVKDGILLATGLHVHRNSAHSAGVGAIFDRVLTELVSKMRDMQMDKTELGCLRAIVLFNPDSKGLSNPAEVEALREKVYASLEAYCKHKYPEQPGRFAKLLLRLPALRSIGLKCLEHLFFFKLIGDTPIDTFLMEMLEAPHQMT
How it was run: as §1

[10] = qHTS assay for environmental chemicals that activate the Aryl hydrocarbon Receptor (AhR) signaling pathway (AID 651777; active = well fitted curve in the direction sought with a large enough effect; an effect the other way counts as inactive or inconclusive; note: nearly all actives have a fitted effect of over 15% in size); conditions: 1A2-DRE human hepatoma cells, luciferase, 24 h; activation: stronger effect = higher value
How it was run: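 Measured luciferase activity, read 30 min after One-Glo addition at room temperature, from human hepatoma cells bearing a dioxin response element–CYP1A2 promoter reporter and exposed to compound for 24 hr at 37 C.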

[11] = target: Peroxisome proliferator-activated receptor alpha (Homo sapiens) (UniProt Q07869); test: qHTS assay for small molecule agonists of the peroxisome proliferator-activated receptor alpha (PPARalpha) signaling pathway (AID 651778; active = well fitted curve in the direction sought with a large enough effect; an effect the other way counts as inactive or inconclusive); conditions: PathHunter PPARalpha complementation, chemiluminescence, 6 h; max response: stronger effect = higher value
Peroxisome proliferator-activated receptor alpha (Homo sapiens), sequence (Q07869 whole entry, looked up): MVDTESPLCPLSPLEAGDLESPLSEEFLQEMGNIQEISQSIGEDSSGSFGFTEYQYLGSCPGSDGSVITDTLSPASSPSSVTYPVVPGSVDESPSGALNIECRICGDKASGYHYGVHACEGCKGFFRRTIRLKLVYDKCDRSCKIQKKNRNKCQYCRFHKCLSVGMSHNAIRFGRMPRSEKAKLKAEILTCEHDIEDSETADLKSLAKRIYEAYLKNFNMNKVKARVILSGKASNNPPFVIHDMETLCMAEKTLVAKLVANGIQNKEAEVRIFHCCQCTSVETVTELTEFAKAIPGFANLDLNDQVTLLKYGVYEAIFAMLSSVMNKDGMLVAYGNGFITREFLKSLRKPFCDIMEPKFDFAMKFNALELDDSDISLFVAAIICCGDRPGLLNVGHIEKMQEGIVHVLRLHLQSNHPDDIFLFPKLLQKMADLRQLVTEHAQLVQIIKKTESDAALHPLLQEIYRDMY
How it was run: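 Cells plated at 2,000/well and held overnight at 37 C, 5% CO2, then compound added by pin tool for 6 hr; after PathHunter detection reagent and 60 min at room temperature, chemiluminescence from enzyme complementation was read.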

[12] = qHTS assay for small molecule agonists of the antioxidant response element (ARE) signaling pathway measured by Nrf2-dependant transcriptional activity (AID 720636; active = well fitted curve in the direction sought with a large enough effect in the repeat runs; an effect the other way counts as inactive or inconclusive;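 note: HepG2 cells with an ARE-driven luciferase reporter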)
How it was run: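 In HepG2 cells engineered with an Nrf2-responsive luciferase gene, ARE induction was quantified as luminescence after 16 hr compound treatment at 37 C.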

[13] = qHTS assay for small molecule agonists of the antioxidant response element (ARE) signaling pathway measured by Nrf2-dependant transcriptional activity - cell viability counter screen (AID 720653; active = well fitted curve in the direction sought with a large enough effect in the repeat runs; an effect the other way counts as inactive or inconclusive); conditions: ARE-bla HepG2 viability, CellTiter-Glo ATP luminescence, 16 h; max response: stronger effect = lower value
How it was run: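 ARE-bla HepG2 cells (2,000/well) rested 5 hrs at 37C/5% CO2, then exposed to compounds in DMSO for 16 hrs. Viability was read in the same wells as intracellular ATP by luminescence, 30 min at room temperature after reagent addition.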

[14] = qHTS assay for cell viability of HEK293 cells (AID 743288; active = well fitted curve in the direction sought with a large enough effect; an effect the other way counts as inactive or inconclusive; note: nearly all actives have a fitted effect of over 50% in size); conditions: ATP luminescence (CellTiter-Glo), 18 h; max response: stronger effect = lower value
How it was run: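 Steps: plate 2,000 parental HEK293 cells per well; incubate ≥5 h, 37 C; add compounds in DMSO; incubate 18 h, 37 C; add CellTiter-Glo; wait 30 min at room temperature; read luminescence.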

Peroxisome proliferator-activated receptor delta (Homo sapiens), sequence (Q03181 whole entry, looked up): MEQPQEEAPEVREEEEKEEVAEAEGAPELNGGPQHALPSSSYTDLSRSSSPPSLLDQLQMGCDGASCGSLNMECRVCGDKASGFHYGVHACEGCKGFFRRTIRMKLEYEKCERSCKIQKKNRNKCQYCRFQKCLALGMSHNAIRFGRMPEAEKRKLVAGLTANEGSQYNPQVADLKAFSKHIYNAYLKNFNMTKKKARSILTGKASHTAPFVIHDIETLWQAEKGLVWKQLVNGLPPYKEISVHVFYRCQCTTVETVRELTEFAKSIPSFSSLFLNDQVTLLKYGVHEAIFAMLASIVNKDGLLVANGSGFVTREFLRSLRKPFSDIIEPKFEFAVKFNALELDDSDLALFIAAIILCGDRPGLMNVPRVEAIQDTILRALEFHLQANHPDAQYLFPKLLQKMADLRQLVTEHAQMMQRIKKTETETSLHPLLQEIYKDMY

CC(C)CCCCOC(=O)c1ccccc1C(=O)OCCCCC(C)C
outcome [1]: inactive

CS(=O)(=O)c1ccc(Cl)cc1
outcome [1]: inactive

O=C(O)c1ccccc1C(=O)O
outcome [1]: inactive

Cc1ccc(S(N)(=O)=O)cc1
outcome [1]: inactive

CCOC(=O)C1=NN(c2ccc(Cl)cc2Cl)C(C)(C(=O)OCC)C1 (configuration not stated)
outcome [1]: inactive

O=C(/C=C/c1ccc(O)c(O)c1)OC1C[C@](O)(C(=O)O)C[C@@H](O)[C@H]1O (some centres not stated)
outcome [1]: inactive

O=c1oc(=O)c2cc3c(=O)oc(=O)c3cc12
outcome [1]: inactive

CNc1ccccc1
outcome [1]: inactive

CCCCOC(=O)c1ccccc1
outcome [1]: inactive

C=C(C)C(=O)OCCC[Si](OC)(OC)OC
outcome [1]: inactive

Cc1cc(C)c(N)c(Cl)c1
outcome [1]: inactive

O=C(O)/C=C/c1ccc(/C=C/C(=O)O)cc1
outcome [1]: inactive

CN(C)C(=O)Nc1ccccc1
outcome [1]: inactive

O=C(O)c1ccc(C(=O)O)cc1
outcome [1]: inactive

c1ccsc1
outcome [1]: inactive

C=CCOc1nc(OCC=C)nc(OCC=C)n1
outcome [1]: inactive

CCCCCCC(C)OC(=O)COc1nc(F)c(Cl)c(N)c1Cl (configuration not stated)
outcome [1]: inactive

O=[N+]([O-])c1ccc(Cl)cc1Cl
outcome [1]: inactive

CCCC(=O)OC(=O)CCC
outcome [1]: inactive

ClC/C=C/CCl
outcome [1]: inactive

Cc1cccc(C(=O)O)c1
outcome [1]: inactive

CCNS(=O)(=O)c1ccc(C)cc1
outcome [1]: inactive

CC1=CC2C3CC(C=C3C)C2C1 (configuration not stated)
outcome [1]: inactive

BrC(Br)C(Br)Br
outcome [1]: inactive

O=[N+]([O-])c1ccc2nc[nH]c2c1
outcome [1]: inactive

OC1CCCCCCCCCCC1
outcome [1]: inactive

CC(=O)OC(C)(C)C1CC=C(C)CC1 (configuration not stated)
outcome [1]: inactive

C[C@@H]1O[C@@H](O[C@@H]2[C@@H](O)[C@H](OCCc3ccc(O)c(O)c3)O[C@H](CO[C@@H]3O[C@H](CO)[C@@H](O)[C@H](O)[C@H]3O)[C@H]2OC(=O)/C=C/c2ccc(O)c(O)c2)[C@H](O)[C@H](O)[C@H]1O
outcome [1]: inactive

CC(C)(C)OCC1CO1 (configuration not stated)
outcome [1]: inactive

COCCOC(=O)c1ccccc1C(=O)OCCOC
outcome [1]: inactive

BrC1CCC(Br)C(Br)CCC(Br)C(Br)CCC1Br (configuration not stated)
outcome [1]: inactive

Nc1ccc2c(c1)C(=O)c1ccccc1C2=O
outcome [1]: inactive

CCCCC(CC)C(=O)OCCOCCOCCOC(=O)C(CC)CCCC (configuration not stated)
outcome [1]: inactive

C=C(C)C(=O)OCC[N+](C)(C)C
outcome [1]: inactive

CC(C)(N=C=O)c1cccc(C(C)(C)N=C=O)c1
outcome [1]: inactive

CCOc1cccc(N)c1
outcome [1]: inactive

CCCCCCCCCCCCCCC(=O)OC
outcome [1]: inactive

C[Si](C)(Cl)[Si](C)(C)Cl
outcome [1]: inactive

C/C=C\c1ccc(OC)cc1
outcome [1]: inactive

Oc1cc2c(cc1O)[C@H]1c3ccc(O)c(O)c3OC[C@@]1(O)C2
outcome [1]: inactive

Cc1ccccc1C(=O)O
outcome [1]: inactive

Nc1cc([N+](=O)[O-])ccc1O
outcome [1]: inactive

CC(C)Nc1ccccc1
outcome [1]: inactive

CCCCC(CC)CN1C(=O)C2C3C=CC(C3)C2C1=O (configuration not stated)
outcome [1]: inactive

Cc1ccc(Br)cc1
outcome [1]: inactive

O=[N+]([O-])c1c(Cl)cc(Cl)cc1Cl
outcome [1]: inactive

C/C=C(/C)C#N
outcome [1]: inactive

Cc1ccccc1
Potency [2]: inactive | Potency [3]: inactive | outcome [1]: inactive | Potency [4]: inactive

CCOP(=O)(SC(C)CC)N1CCSC1=O (configuration not stated)
outcome [1]: inactive | Potency [5]: inactive | Potency [6]: inactive | outcome [7]: inactive | max response [8]: -8.5% | max response [9]: 14.8% (inactive) | activation [10]: -0.193% (inactive) | max response [11]: 1.22% (inactive) | Potency [12]: inactive | max response [13]: 14.1% (inactive) | max response [14]: 6.21% (inactive)

Reference: PubChem BioAssay (NCATS)
